Results on 31 sequences are retold here after publication PMC12820563, “FoxP3 forms a head-to-head dimer in vivo and stabilizes its multimerization on adjacent microsatellites”.

In all, about 16,000 sequences were measured (“rpm ratio (pull-down/input)”: median about 0.94, highest 2% from about 1.7 on). The sample holds the highest values, similar sequences and a random draw of the others, so the mix is not that of the screen.

In this assay the target is T1, MBP-FoxP1dN (Mus musculus, UniProt P58462 326-579).
T1 sequence: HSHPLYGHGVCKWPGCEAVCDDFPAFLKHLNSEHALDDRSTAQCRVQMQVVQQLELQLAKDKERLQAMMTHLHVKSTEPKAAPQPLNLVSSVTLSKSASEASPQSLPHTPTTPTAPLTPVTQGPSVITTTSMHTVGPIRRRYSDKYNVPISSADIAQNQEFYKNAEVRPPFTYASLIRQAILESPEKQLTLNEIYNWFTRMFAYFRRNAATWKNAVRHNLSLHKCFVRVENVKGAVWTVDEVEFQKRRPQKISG
Briefly: PD-seq (MBP pull-down with sequencing); 20 mM Tris-HCl pH 7.5, 100 mM NaCl, 1.5 mM MgCl2, 0.4 uM protein, 0.1 uM dsDNA library, 30 min, room temperature, amylose pull-down; high values mean tight binding. The following applies: protein: recombinant; tags: His6-MBP; chain copies: 2; dsDNA, one strand shown. The procedure, abridged: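 Mouse FoxP3 or FoxP1 fragment lacking the N-terminus, His6-MBP-tagged and expressed in E. coli, was incubated at 0.4 µM with 0.1 µM Klenow-filled degenerate double-stranded DNA library for 30 min at room temperature in Tris pH 7.5 buffer with NaCl and MgCl2. Complexes captured on amylose resin were washed three times and their DNA sequenced on Illumina. Binding is reads-per-million enrichment of pull-down over input, replicates pooled.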
Take “GATGATTGTTCTCCCAGCTGATGAATTCTGGCTGTCGAGTAAACAAATTTTCCTAATCTTTCTGTTCAAGCGCCATCTAC”: the binding signal is 0.808 RPM ratio (pull-down/input). For “GATGATTGTTCTCCCAGCTGATGAATTTCAGTGTTCGAGTAAACAAATTTTCCTAATCTTTCTGTTCAAGCGCCATCTAC” the value was 0.983 RPM ratio (pull-down/input); for “GATGATTGTTCTCCCAGCTGATGAATTTGACGTATCGAGTAAACAAATTTTCCTAATCTTTCTGTTCAAGCGCCATCTAC”, 0.962 RPM ratio (pull-down/input); for “GATGATTGTTCTCCCAGCTGATGAATTTTAGGTGTCGAGTAAACAAATTTTCCTAATCTTTCTGTTCAAGCGCCATCTAC”, 0.902 RPM ratio (pull-down/input). For “GATGATTGTTCTCCCAGCTGATGAATTTCTGTGCTCGAGTAAACAAATTTTCCTAATCTTTCTGTTCAAGCGCCATCTAC” the value was 0.877 RPM ratio (pull-down/input). For “GATGATTGTTCTCCCAGCTGATGAATTTTACGGATCGAGTAAACAAATTTTCCTAATCTTTCTGTTCAAGCGCCATCTAC” the value was 0.879 RPM ratio (pull-down/input).

With “GATGATTGTTCTCCCAGCTGATGAATTACACGCGTCGAGTAAACAAATTTTCCTAATCTTTCTGTTCAAGCGCCATCTAC”, the binding signal is 1.18 RPM ratio (pull-down/input). To “GATGATTGTTCTCCCAGCTGATGAATTGTGATGCTCGAGTAAACAAATTTTCCTAATCTTTCTGTTCAAGCGCCATCTAC” belongs 1.54 RPM ratio (pull-down/input); to “GATGATTGTTCTCCCAGCTGATGAATTTGCTGGGTCGAGTAAACAAATTTTCCTAATCTTTCTGTTCAAGCGCCATCTAC”, 0.859 RPM ratio (pull-down/input).

For “GATGATTGTTCTCCCAGCTGATGAATTATTTGACTCGAGTAAACAAATTTTCCTAATCTTTCTGTTCAAGCGCCATCTAC”, the binding signal is 1.07 RPM ratio (pull-down/input).

In the case of “GATGATTGTTCTCCCAGCTGATGAATTGGTTGGTTCGAGTAAACAAATTTTCCTAATCTTTCTGTTCAAGCGCCATCTAC”, the binding signal is 1 RPM ratio (pull-down/input). For “GATGATTGTTCTCCCAGCTGATGAATTTTGAAAATCGAGTAAACAAATTTTCCTAATCTTTCTGTTCAAGCGCCATCTAC” the value was 1.14 RPM ratio (pull-down/input); for “GATGATTGTTCTCCCAGCTGATGAATTCCCGATGTCGAGTAAACAAATTTTCCTAATCTTTCTGTTCAAGCGCCATCTAC”, 0.877 RPM ratio (pull-down/input).

“GATGATTGTTCTCCCAGCTGATGAATTGAAAAAATCGAGTAAACAAATTTTCCTAATCTTTCTGTTCAAGCGCCATCTAC”: the binding signal is 1.03 RPM ratio (pull-down/input).

Regarding “GATGATTGTTCTCCCAGCTGATGAATTAGATTGCTCGAGTAAACAAATTTTCCTAATCTTTCTGTTCAAGCGCCATCTAC”, the binding signal is 0.987 RPM ratio (pull-down/input).

Turning to “GATGATTGTTCTCCCAGCTGATGAATTACTGATATCGAGTAAACAAATTTTCCTAATCTTTCTGTTCAAGCGCCATCTAC”, the binding signal is 1.18 RPM ratio (pull-down/input).

In the case of “GATGATTGTTCTCCCAGCTGATGAATTTTTTTGGTCGAGTAAACAAATTTTCCTAATCTTTCTGTTCAAGCGCCATCTAC”, the binding signal was 0.952 RPM ratio (pull-down/input). For “GATGATTGTTCTCCCAGCTGATGAATTATGTTGTTCGAGTAAACAAATTTTCCTAATCTTTCTGTTCAAGCGCCATCTAC” the value was 2.67 RPM ratio (pull-down/input).

Regarding “GATGATTGTTCTCCCAGCTGATGAATTGTATGTATCGAGTAAACAAATTTTCCTAATCTTTCTGTTCAAGCGCCATCTAC”, the binding signal was 1.67 RPM ratio (pull-down/input).

“GATGATTGTTCTCCCAGCTGATGAATTGTCAACATCGAGTAAACAAATTTTCCTAATCTTTCTGTTCAAGCGCCATCTAC”: the binding signal was 2.76 RPM ratio (pull-down/input). To “GATGATTGTTCTCCCAGCTGATGAATTATTAGTATCGAGTAAACAAATTTTCCTAATCTTTCTGTTCAAGCGCCATCTAC” belongs 1.46 RPM ratio (pull-down/input); to “GATGATTGTTCTCCCAGCTGATGAATTTCCAATATCGAGTAAACAAATTTTCCTAATCTTTCTGTTCAAGCGCCATCTAC”, 1.02 RPM ratio (pull-down/input); to “GATGATTGTTCTCCCAGCTGATGAATTTATATTCTCGAGTAAACAAATTTTCCTAATCTTTCTGTTCAAGCGCCATCTAC”, 1.04 RPM ratio (pull-down/input). To “GATGATTGTTCTCCCAGCTGATGAATTCGCCGATTCGAGTAAACAAATTTTCCTAATCTTTCTGTTCAAGCGCCATCTAC” belongs 0.86 RPM ratio (pull-down/input). For “GATGATTGTTCTCCCAGCTGATGAATTGTCACAGTCGAGTAAACAAATTTTCCTAATCTTTCTGTTCAAGCGCCATCTAC” the value was 1.08 RPM ratio (pull-down/input); for “GATGATTGTTCTCCCAGCTGATGAATTCAAAACATCGAGTAAACAAATTTTCCTAATCTTTCTGTTCAAGCGCCATCTAC”, 1.99 RPM ratio (pull-down/input). Take “GATGATTGTTCTCCCAGCTGATGAATTTGCATTATCGAGTAAACAAATTTTCCTAATCTTTCTGTTCAAGCGCCATCTAC”: the binding signal was 1.49 RPM ratio (pull-down/input).

As to “GATGATTGTTCTCCCAGCTGATGAATTGCAGCAATCGAGTAAACAAATTTTCCTAATCTTTCTGTTCAAGCGCCATCTAC”, the binding signal was 1.33 RPM ratio (pull-down/input). To “GATGATTGTTCTCCCAGCTGATGAATTGATTGTGTCGAGTAAACAAATTTTCCTAATCTTTCTGTTCAAGCGCCATCTAC” belongs 1.35 RPM ratio (pull-down/input).

On to “GATGATTGTTCTCCCAGCTGATGAATTTGTTTCCTCGAGTAAACAAATTTTCCTAATCTTTCTGTTCAAGCGCCATCTAC”, for which the binding signal was 1.49 RPM ratio (pull-down/input). For “GATGATTGTTCTCCCAGCTGATGAATTATATTGTTCGAGTAAACAAATTTTCCTAATCTTTCTGTTCAAGCGCCATCTAC” the value was 2.08 RPM ratio (pull-down/input).
